Measured values: PubChem BioAssay

Experiments:
[1] = target: Tumor necrosis factor receptor superfamily member 10B (Homo sapiens) (UniProt O14763); assay: caspase-8 TRAIL sensitization, hit retest, confirmation, cell-based, NB7+caspase-8, with/without TRAIL, luminescence panel (AID 651596); settings: NB7 neuroblastoma + caspase-8, TRAIL sensitization, luminescence viability, with TRAIL, mean of runs, at 10 µM, stronger effect = higher value
[2] = as above; settings: NB7 neuroblastoma + caspase-8, without TRAIL, luminescence viability, without TRAIL, mean of runs, at 10 µM

Chain of Tumor necrosis factor receptor superfamily member 10B (Homo sapiens) (O14763 whole entry, looked up): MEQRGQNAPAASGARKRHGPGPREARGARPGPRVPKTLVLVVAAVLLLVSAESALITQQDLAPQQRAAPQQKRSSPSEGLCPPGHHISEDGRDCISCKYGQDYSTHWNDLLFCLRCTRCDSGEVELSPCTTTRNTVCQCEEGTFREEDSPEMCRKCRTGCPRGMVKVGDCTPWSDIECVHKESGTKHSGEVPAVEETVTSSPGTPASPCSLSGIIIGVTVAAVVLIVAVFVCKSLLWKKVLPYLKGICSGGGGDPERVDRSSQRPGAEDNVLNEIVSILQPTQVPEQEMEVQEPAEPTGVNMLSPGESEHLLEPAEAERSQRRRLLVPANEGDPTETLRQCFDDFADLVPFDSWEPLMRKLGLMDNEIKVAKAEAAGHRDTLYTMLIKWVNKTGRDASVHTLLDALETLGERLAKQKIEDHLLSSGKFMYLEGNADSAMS

| Structure (SMILES) | activity [1] [%] | activity [2] [%] |
| --- | --- | --- |
| Cc1ccc(-c2cc(C(=O)N/N=C/c3cccnc3)c3ccccc3n2)cc1C | 43.9 | 35 |
| CCn1cc(/C=C/C(=O)c2ccc(O)cc2)c(C)n1 | 63.8 | 57.5 |
| O=C(/C=C/c1ccc([N+](=O)[O-])cc1)Nc1ncc([N+](=O)[O-])s1 | 69.1 | 68.5 |
| O=C(NC(=S)Nc1ccccn1)c1ccc(-c2ccccc2)cc1 | 76.3 | 72.8 |
| COc1ccc(/C=C/c2nc3ccccc3c(=O)o2)cc1 | 83.2 | 83.6 |
| Cc1cccc(Nc2nc(N)nc(CCl)n2)c1C | 99 | 98.3 |
| Cc1ccc(OCc2nc(-c3ccccn3)no2)c(Br)c1 | 59.6 | 56.6 |
| Cc1nc(-c2ccc(NC(=O)CC(C)C)cc2)cs1 | 51.7 | 55.5 |
| O=C(Nc1ccc(O)cc1)c1ccc2c(c1)C(=O)N(Cc1ccccc1)C2=O | 60.9 | 19.7 |
| CC(C)(C)c1ccc(-c2nnc(N)s2)cc1 | 64.7 | 66.7 |
| CC(=O)c1c(C)[nH]c(C(=O)Nc2ccccn2)c1C | 31.1 | 31.1 |
| Clc1ccccc1Nc1nnc(-c2ccncc2)s1 | 61.3 | 63.3 |
| Cc1nn(-c2ccccc2)c(/N=C/c2ccc(O)cc2)c1-c1ccccc1 | 39.1 | 13.9 |
| COc1ccc(C(=O)Nc2nnc(SCC(=O)NC3CCCC3)s2)c(OC)c1 | 74.1 | 69.8 |
| CCCOc1ccc(-c2cn3ccccc3n2)cc1 | 92.7 | 91.2 |
| COC(=O)c1ccccc1NC(=O)c1cc(-c2ccc(O)cc2)on1 | 15.1 | 27.9 |
| COc1ccc(C)cc1NC(=O)CN(Cc1nnc(-c2ccc(Cl)cc2)o1)C1CCCC1 | 76.7 | 92 |
| O=[N+]([O-])c1ccc(Sc2ccncn2)c([N+](=O)[O-])c1 | 16.8 | 65.8 |
| Cc1cc(C(=O)Cn2nnc3ccccc3c2=O)c(C)n1Cc1cccs1 | 65.1 | 58.3 |
| CCc1ccc2nc(N(CCCN(C)C)C(=O)c3ccc(S(=O)(=O)N4CCc5ccccc5C4)cc3)sc2c1 | 68.4 | 64 |
| COCCN(C(=O)COC(=O)c1c(NC(C)=O)sc(C)c1C)c1c(N)n(Cc2ccccc2)c(=O)[nH]c1=O | 58.8 | 65.8 |
| O=C(Cn1ncc(Cl)c(Cl)c1=O)NC1CCCCC1 | 98 | 98.5 |
| C#CC(=O)N(c1ccc(OC)cc1OC)C(C(=O)NC1CCCC1)c1cccs1 (stereo not given) | 99 | 99.6 |
| C/C(=N\NC(=O)c1nn(C)c(C)c1Br)c1cccc(NC(=O)c2ccc(F)cc2)c1 | 46 | 50.5 |
| COc1ccc2[nH]c3c(NCCC4=CCCCC4)ncnc3c2c1 | 35.8 | 44.1 |
